Assay results published in PubChem BioAssay (EPA / NIEHS).
Calls of active or inactive are those of the source. Rule for the calls: active = hit-call score of the fitted dose curve at least 0.9, where 1 is the maximum; inactive = score below 0.9.

Key:
[1] = read-out: Urokinase-type plasminogen activator receptor (uPAR), PLAUR (gene 5329); test: BSK_CASM3C_uPAR: BioMAP Diversity Plus: CASM3C Assay for Urokinase-type plasminogen activator receptor (uPAR) Biomarker Activity (AID 2283054); details: primary human coronary artery smooth muscle cells; actives raise or lower the signal;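 note: cell-surface uPAR protein level quantified by ELISA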
[2] = read-out: Vascular cell adhesion molecule 1 (VCAM1), VCAM1 (gene 7412); test: BSK_CASM3C_VCAM1: BioMAP Diversity Plus: CASM3C Assay for Vascular cell adhesion molecule 1 (VCAM1) Biomarker Activity (AID 2283055); details: primary human coronary artery smooth muscle cells; actives raise or lower the signal;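 note: VCAM-1 protein level quantified by ELISA on the cells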
[3] = read-out: Collagen III, COL3A1 (gene 1281); test: BSK_hDFCGF_CollagenIII: BioMAP Diversity Plus: hDFCGF Assay for Collagen III Biomarker Activity (AID 2283056); details: primary human foreskin fibroblasts; actives raise or lower the signal
Method in brief: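 Cells: human foreskin fibroblasts, primary. Dosing followed by 24 h incubation, then ELISA for collagen III. Both increases and decreases scored relative to DMSO.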

[4] = read-out: Epidermal growth factor receptor (EGFR), EGFR (gene 1956); test: BSK_hDFCGF_EGFR: BioMAP Diversity Plus: hDFCGF Assay for Epidermal growth factor receptor (EGFR) Biomarker Activity (AID 2283057); details: primary human foreskin fibroblasts; actives raise or lower the signal
Method in brief: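 EGFR levels by ELISA in human dermal fibroblast cultures, 24 h post-treatment, fitted bidirectionally versus DMSO. Parallel wells stained with sulforhodamine B to detect overt cytotoxicity.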

[5] = read-out: Interleukin-8 (IL8), CXCL8 (gene 3576); test: BSK_hDFCGF_IL8: BioMAP Diversity Plus: hDFCGF Assay for Interleukin-8 (IL8) Biomarker Activity (AID 2283058); details: primary human foreskin fibroblasts; actives raise or lower the signal
Method in brief: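 IL-8 levels from compound-treated primary human fibroblasts were read by ELISA at 24 h, with DMSO serving as baseline for bidirectional fitting.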

[6] = BSK_hDFCGF_Proliferation: Cell Proliferation Assessment in the BioMAP Diversity Plus: hDFCGF Assay (AID 2283059); details: primary human foreskin fibroblasts;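 note: curves fitted for both rise and fall of signal versus DMSO baseline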
Method in brief: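 Steps: dose primary human dermal fibroblasts (foreskin); […] fix in 10% TCA; stain with 0.1% SRB; read 560 nm; fit gain or loss of signal against DMSO.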

[7] = read-out: Macrophage colony-stimulating factor (MCSF), CSF1 (gene 1435); test: BSK_hDFCGF_MCSF: BioMAP Diversity Plus: hDFCGF Assay for Macrophage colony-stimulating factor (MCSF) Biomarker Activity (AID 2283060); details: primary human foreskin fibroblasts; actives raise or lower the signal
Method in brief: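 M-CSF levels, determined by ELISA, are taken at 24 h after dosing human skin fibroblasts. Responses in either direction are fitted with DMSO serving as the baseline.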

[8] = BSK_hDFCGF_SRB: Viability Assessment in the BioMAP Diversity Plus: hDFCGF Assay (AID 2283061); details: primary human foreskin fibroblasts;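 note: cells exposed to compound for 24 h before the read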
Method in brief: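 Cells were dosed with test chemical, cultured 24 h, fixed with 10% TCA, then stained with 0.1% SRB and read at 560 nm. The fibroblasts were human foreskin primary cells, and DMSO served as baseline.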

[9] = read-out: TIMP metallopeptidase inhibitor 1 (TIMP1), TIMP1 (gene 7076); test: BSK_hDFCGF_TIMP1: BioMAP Diversity Plus: hDFCGF Assay for TIMP metallopeptidase inhibitor 1 (TIMP1) Biomarker Activity (AID 2283062); details: primary human foreskin fibroblasts; actives raise or lower the signal
Method in brief: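 Fibroblasts from human foreskin are treated with test chemical and harvested at 24 h. TIMP-1 is quantified by ELISA, and gain or loss of signal is scored against DMSO.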

[10] = read-out: Monokine induced gamma interferon (MIG), CXCL9 (gene 4283); test: BSK_hDFCGF_MIG: BioMAP Diversity Plus: hDFCGF Assay for Monokine induced gamma interferon (MIG) Biomarker Activity (AID 2283063); details: primary human foreskin fibroblasts; actives raise or lower the signal
Method in brief: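 MIG signal, determined by ELISA, reflects 24 h chemical exposure of human skin primary fibroblasts. DMSO serves as negative control and baseline.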

[11] = read-out: Matrix Metallopeptidase 1 (MMP1), MMP1 (gene 4312); test: BSK_hDFCGF_MMP1: BioMAP Diversity Plus: hDFCGF Assay for Matrix Metallopeptidase 1 (MMP1) Biomarker Activity (AID 2283064); details: primary human foreskin fibroblasts; actives raise or lower the signal
Method in brief: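 ELISA read-out of MMP1 from human foreskin fibroblasts (primary skin cells), 24 h post-dose. Gain or loss of signal was fitted bidirectionally versus DMSO negative control; cytotoxicity was checked by SRB in parallel cultures.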

[12] = read-out: Vascular cell adhesion molecule 1 (VCAM1), VCAM1 (gene 7412); test: BSK_hDFCGF_VCAM1: BioMAP Diversity Plus: hDFCGF Assay for Vascular cell adhesion molecule 1 (VCAM1) Biomarker Activity (AID 2283065); details: primary human foreskin fibroblasts; actives raise or lower the signal
Method in brief: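 Cells are dosed, cultured for 24 h, then VCAM-1 is quantified by ELISA; signal increases and decreases are both fitted relative to DMSO.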

[13] = read-out: Plasminogen activator inhibitor-1 (PAI1), SERPINE1 (gene 5054); test: BSK_hDFCGF_PAI1: BioMAP Diversity Plus: hDFCGF Assay for Plasminogen activator inhibitor-1 (PAI1) Biomarker Activity (AID 2283066); details: primary human foreskin fibroblasts; actives raise or lower the signal
Method in brief: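 PAI-1 levels in human dermal foreskin fibroblasts were quantified by ELISA 24 h after dosing, with gain or loss analysed against DMSO. Overt cytotoxicity was checked by sulforhodamine B total-protein staining in parallel cultures.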

[14] = read-out: Intercellular Adhesion Molecule 1 (ICAM1), ICAM1 (gene 3383); test: BSK_KF3CT_ICAM1: BioMAP Diversity Plus: KF3CT Assay for Intercellular Adhesion Molecule 1 (ICAM1) Biomarker Activity (AID 2283067); details: primary human keratinocytes with fibroblasts; actives raise or lower the signal
Method in brief: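 Dose the keratinocyte/fibroblast co-culture, wait 24 h, measure ICAM-1 by ELISA, then fit increases or decreases against DMSO. Cytotoxicity is checked in parallel cultures by SRB total-protein staining.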

[15] = read-out: Interferon-gamma inducible Protein 10 (IP10), CXCL10 (gene 3627); test: BSK_KF3CT_IP10: BioMAP Diversity Plus: KF3CT Assay for Interferon-gamma inducible Protein 10 (IP10) Biomarker Activity (AID 2283068); details: primary human keratinocytes with fibroblasts; actives raise or lower the signal
Method in brief: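 KF3CT co-culture (keratinocytes + foreskin fibroblasts), 24 h compound, IP-10 by ELISA; bidirectional fit vs DMSO baseline.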

[16] = read-out: Interleukin-1 alpha (IL1a), IL1A (gene 3552); test: BSK_KF3CT_IL1a: BioMAP Diversity Plus: KF3CT Assay for Interleukin-1 alpha (IL1a) Biomarker Activity (AID 2283070); details: primary human keratinocytes with fibroblasts; actives raise or lower the signal
Method in brief: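 Primary skin co-culture (keratinocytes, foreskin fibroblasts), 24 h exposure; ELISA for IL-1a; bidirectional curve fit vs DMSO.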

[17] = read-out: TIMP metallopeptidase inhibitor 2 (TIMP2), TIMP2 (gene 7077); test: BSK_KF3CT_TIMP2: BioMAP Diversity Plus: KF3CT Assay for TIMP metallopeptidase inhibitor 2 (TIMP2) Biomarker Activity (AID 2283071); details: primary human keratinocytes with fibroblasts; actives raise or lower the signal
Method in brief: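 TIMP-2 measured by ELISA at 24 h in human keratinocyte/fibroblast primary co-cultures exposed to chemicals. Both increases and decreases were fitted against DMSO. Parallel cultures were stained with SRB for total protein as an overt-cytotoxicity check.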

[18] = read-out: Transforming growth factor beta 1 (TGFb1), TGFB1 (gene 7040); test: BSK_KF3CT_TGFb1: BioMAP Diversity Plus: KF3CT Assay for Transforming growth factor beta 1 (TGFb1) Biomarker Activity (AID 2283072); details: primary human keratinocytes with fibroblasts; actives raise or lower the signal
Method in brief: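 ELISA quantifies TGF-b1 at 24 h post-dose in a primary human skin co-culture of keratinocytes and fibroblasts, with gain or loss judged against DMSO. Parallel SRB total-protein staining flags overt cytotoxicity.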

[19] = read-out: C-C motif chemokine 2 (Homo sapiens) (UniProt P13500); test: BSK_KF3CT_MCP1: BioMAP Diversity Plus: KF3CT Assay for Monocyte Chemoattractant Protein 1 (MCP1/CCL2) Biomarker Activity (AID 2283073); details: primary human keratinocytes with fibroblasts; actives raise or lower the signal
Method in brief: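 Keratinocytes and foreskin fibroblasts were co-cultured, dosed with chemical, and sampled 24 h later. MCP-1 was quantified by ELISA, and the endpoint was analyzed with bidirectional fitting using DMSO as negative control.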

[20] = read-out: Matrix Metallopeptidase 9 (MMP9), MMP9 (gene 4318); test: BSK_KF3CT_MMP9: BioMAP Diversity Plus: KF3CT Assay for Matrix Metallopeptidase 9 (MMP9) Biomarker Activity (AID 2283074); details: primary human keratinocytes with fibroblasts; actives raise or lower the signal
Method in brief: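 ELISA read-out of MMP-9 at 24 h post-dosing in a co-culture of human skin keratinocytes and foreskin fibroblasts. Gain or loss of signal was fitted in both directions against DMSO.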

Measured: AC50

c1ccc(-c2ccccn2)nc1
inactive: all assays above

S=C(NC1CCCCC1)NC1CCCCC1
inactive: all assays above

CCCCCCCCc1ccc(Nc2ccc(CCCCCCCC)cc2)cc1
inactive: all assays above

CC1OC1C1CCC2(C)OC2C1 (stereo not given)
active: [3] 11.4 µM
inactive: all other assays above

COc1ccc2nc(N)sc2c1
inactive: all assays above
